# TWEAK-Fn14 inh: blocks TWEAK-Fn14 interaction in a reporter cell assay. hit rate 2% among 360,000. inhibition, % at 10 µM. TWEAK-stimulated Fn14 reporter cells, luciferase luminescence, 8 h; in the data active = inhibition above about 50%
# Peg3 prom inh: inhibitors of Peg3 promoter; inhibition, % at 20 µM; hit rate 1.7% among 360,000; HeLa PEG-Prom luciferase reporter, luminescence, overnight;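 active = inhibition of at least 50% at 20 µM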
# KKLEB cytotox: reduces viability of KKLEB cystic fibrosis airway cells; KKLEB CF airway cells viability, ATPlite luminescence, overnight; hits give low values; cells stimulated with P. aeruginosa culture filtrate; AID 602141; hit rate 0.36% among 360,000; activity change (cytotoxicity), % at 5 µM;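 active = corrected activity change at or below -50% at 5 µM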
# TROY signal inh: TROY signaling inhibition. Q293 LMP1-TROYcd NF-kB luciferase reporter, 4 h. inhibition, % at 10 µM. hit rate 0.98% among 360,000;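 active = compounds whose plate-normalised and pattern-corrected inhibition of the luciferase reporter signal at the single screening dose is 50% or more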
# HIF-2a block: blocks HIF-2a reporter activity. AID 624352. hit rate 0.72% among 360,000. 786-0 RCC cells HIF-2a reporter, luciferase luminescence, overnight. inhibition, % at 18.8 µM;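 active = inhibition of the luminescence signal of 40% or more relative to plate controls, in a single-dose primary screen at 18.75 µM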
# CF NFkB block: inhibitors of cystic fibrosis induced NF-kB; KKLEB NF-kB-GFP reporter, PAF-induced, GFP fluorescence overnight; inhibition, % at 5 µM; hit rate 0.86% among 360,000;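 active = at least 50% inhibition at 5 µM, scaled per plate between neutral and stimulator controls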;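 note: PAF is a Pseudomonas aeruginosa culture filtrate used as stimulus; plate controls were PAF-stimulated DMSO wells for no effect and unstimulated DMSO wells for full effect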
# Numbers without * were called inactive; . = no result shown. Shown are actives, neighbours in structure and some others; about 3.9% of the full set was active somewhere.
SMILES,TWEAK-Fn14 inh,Peg3 prom inh,KKLEB cytotox,TROY signal inh,HIF-2a block,CF NFkB block
CCc1cccc2c(=O)c(C(=O)N3CCOCC3)c[nH]c12,7,6,13,-16,10,9
CS(=O)(=O)c1nc([N+](=O)[O-])nn1CCCc1ccccc1,87*,60*,-44,22,18,90*
Cc1cc(N)n2ncc(-c3ccccc3)c2n1,-9,-278,-4,-45,-268,8
O=S(=O)(Nc1c(F)cccc1F)c1ccc(Cl)nc1,10,-4,5,86*,23,9
COc1ccc(S(=O)(=O)NCC2CCC(C(=O)NCc3ccco3)CC2)cc1 (configuration not stated),9,13,3,9,14,-5
COc1ccc(N2C(=O)CC(Sc3nccc(C)n3)C2=O)c(OC)c1 (configuration not stated),18,7,10,2,12,12
O=C(CCC(=O)N/N=C/c1cc(Cl)cc(Cl)c1O)NCc1ccccc1,4,22,-3,18,10,16
Cc1occc1-c1nc(-c2ccncc2)no1,-28,-114,11,-9,-140,-2
Cc1nn(-c2ccc([N+](=O)[O-])cc2)c2c1C(c1cccc(Br)c1)N1C(=N2)C(=O)Nc2ccccc21 (configuration not stated),26,43,-8,12,16,-25
Cc1cc(C)c2cc(C#N)c(N3CCCN(C(=S)NCCCN(C)C)CC3)nc2c1,-4,104*,4,10,10,4
O=C(Nc1ccc(S(=O)(=O)N2CCCCC2)cc1)c1ccco1,11,-19,-18,3,-14,6
O=C(Nc1cccc([N+](=O)[O-])c1)c1ccc2ccccc2c1O,53*,-238,-35,21,-454,37
Cc1cc(C)n(/N=C/c2cc([N+](=O)[O-])ccc2O)c(=O)c1,-25,8,3,60*,9,9
O=C(O)c1cccc(N/N=C/c2sc(N3CCOCC3)nc2-c2ccccc2)c1,-77,-78,5,-88,-135,-16
Cc1nn(-c2ccccc2)nc1C(=O)Nc1nnc(C(F)(F)F)s1,11,9,7,52*,-15,11
CCc1ccc(/C=C2\SC(=S)N(CCCC(=O)Nc3ccccc3C(=O)O)C2=O)cc1,33,34,1,75*,81*,19
Cc1nc(N2CCN(c3ccccc3)CC2)[nH]c(=O)c1CCC(C)C,60*,1,-6,2,0,-19
O=C(CSc1nnc(-c2ccncc2)n1Cc1ccco1)Nc1nc(-c2ccccc2)cs1,28,22,-55*,9,2,43
Cc1ccc2ncccc2c1,1,-3,-9,-7,11,10
CCC(C)[C@@H](NC(=O)OC(C)(C)C)c1nnc(S(=O)(=O)Cc2cccc(C)c2)o1 (some centres not stated),40,108*,-7,28,40,82*
CC(=O)Nc1ccc(C(=O)N2c3ccccc3N=C(c3ccc4c(c3)OCO4)C2C(=O)NCc2ccccc2)cc1 (configuration not stated),.,.,.,.,-134,.
Cc1cccc(NC(=O)c2cc(=O)c3ccccc3o2)c1,-5,-100,11,-46,-150,-13
O=C(O)CCc1c(C(=O)O)[nH]c2ccccc12,69*,0,8,.,5,-19
Cc1ccc2nc(C(Cl)(Cl)Cl)nc(N/N=C/c3ccncc3)c2c1,6,13,12,7,18,-2
CCCCn1c(=N)n(CC(O)COc2cccc(C)c2)c2ccccc21 (configuration not stated),-53,70*,-9,-6,7,5
CC(C)(C)Nc1ncnc2c1cnn2-c1ccccc1,40,-333,-15,51*,-230,-1
Cn1c(SCC(=O)NCC2CCCO2)ncc(C(=O)Nc2ccc(Cl)cc2)c1=O (configuration not stated),4,59*,-2,-7,-61,41
COC(=O)c1ccccc1NC(=O)NCc1ccc2c(c1)OCO2,-12,5,-4,-1,6,0
CCCCOC(=O)c1ccc(NC(=S)N2CCN(c3ncc4c(=O)c(C(=O)O)cn(CC)c4n3)CC2)cc1,63*,-6,18,27,14,36
CC(C)N(Cc1ccccc1)C(=O)COC(=O)c1cnc(Cl)c(Cl)c1,-10,83*,-12,5,23,-6
